From PubChem
Sampled rows, rich in hits. Any-hit rate of the full collection: about 2.3%.
Rango release inh = inhibitors of RanGTP-induced Rango-importin beta complex dissociation; 0.071% of 340,000 active; AID 540253; O95149+P62826; Biochemical FRET Rango-importin beta, RanGTP-induced dissociation; Potency, µM (titrated, usually from 46.1 µM), without a hit: at the highest dose activity change, negative = inhibition; calls by dose curve; also: % of control where 0% means no effect; nearly all actives have a fitted effect of over 45% in size
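FRET read at 45 min, room temperature: inhibitors block the CFP/YFP signal rise when RanGTP (0.6 uM Ran, 2 mM GTP, 0.2 uM RCC1) frees Rango (0.1 uM) from importin beta (0.25 uM). Pre-read after 5 min compound exposure flags interference.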
Nrf2 inh = inhibitors of Nrf2 signaling; A549 ARE-Fluc reporter, luciferase luminescence, 18-24 h; Potency, µM (titrated, usually from 46 µM), for the others: top-dose activity change, negative = inhibition, actives largely listed as inhibitors; 2.1% of 360,000 active; AID 504444; also: % is scaled to controls: 0 for no effect and ±100 for the full control effect; nearly all actives have a fitted effect of over 60% in size
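Quantitative HTS in A549 cells stably bearing an antioxidant response element-firefly luciferase construct. Inhibition of Nrf2-driven transcription was scored by luminescence after 18-24 h of compound exposure at 37 °C.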
A549 tox-1 = kills or reduces viability of A549 cells in Nrf2 counter-screen | A549 ARE-Fluc cells, CellTiter-Fluor viability, 18-24 h | Potency, µM (titrated, usually from 46 µM), for the others: top-dose activity change, negative = cytotoxicity, usual class: inhibitors | 0.16% of 390,000 active; also: % is scaled to controls: 0 for no effect and ±100 for the full control effect
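A549 ARE-Fluc cells in 5% FBS OPTI-MEM, 5000 cells/well, rested 2 h then exposed to compounds in concentration-response for 18-24 h at 37 °C. Viability by CellTiter-Fluor fluorescence (Ex 405/Em 525) after 30 min; luciferase luminescence (BugLite, 15 min, RT) read afterwards.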
Rango complex inh = inhibitors of Rango-importin beta complex formation; Q14974; Rango CFP/YFP FRET sensor + importin beta, 45 min; Potency, µM (series often up to 92.2 µM), inactives show at the top dose inhibition of complex formation; 0.031% of 340,000 active; calls by dose curve;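 also: 0% = DMSO wells and 100% = buffer wells lacking importin beta; nearly all actives have a fitted effect of over 15% in size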
Target sequence (Q14974 whole entry, looked up): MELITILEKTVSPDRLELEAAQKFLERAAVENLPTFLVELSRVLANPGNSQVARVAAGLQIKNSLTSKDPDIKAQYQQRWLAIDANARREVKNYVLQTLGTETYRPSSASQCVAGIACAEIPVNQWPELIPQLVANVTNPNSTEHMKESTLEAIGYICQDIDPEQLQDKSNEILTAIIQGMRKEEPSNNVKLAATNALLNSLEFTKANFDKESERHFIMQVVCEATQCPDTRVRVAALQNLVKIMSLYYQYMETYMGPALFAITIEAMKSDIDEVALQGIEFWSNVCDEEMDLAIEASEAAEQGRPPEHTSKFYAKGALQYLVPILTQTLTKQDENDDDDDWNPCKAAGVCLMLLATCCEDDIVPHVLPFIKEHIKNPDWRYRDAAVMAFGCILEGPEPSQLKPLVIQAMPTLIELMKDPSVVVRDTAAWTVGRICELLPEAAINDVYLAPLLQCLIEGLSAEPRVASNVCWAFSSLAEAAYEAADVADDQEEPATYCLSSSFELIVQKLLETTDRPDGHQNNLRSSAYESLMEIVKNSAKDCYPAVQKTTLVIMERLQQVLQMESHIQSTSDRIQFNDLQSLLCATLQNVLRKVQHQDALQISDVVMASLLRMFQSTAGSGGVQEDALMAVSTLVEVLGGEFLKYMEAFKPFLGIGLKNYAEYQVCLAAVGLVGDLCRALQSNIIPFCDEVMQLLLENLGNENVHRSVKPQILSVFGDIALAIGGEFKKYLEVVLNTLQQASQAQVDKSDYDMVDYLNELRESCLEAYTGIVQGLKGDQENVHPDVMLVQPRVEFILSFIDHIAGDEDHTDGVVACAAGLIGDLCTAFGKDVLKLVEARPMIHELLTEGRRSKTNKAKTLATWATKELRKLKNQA
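FRET biosensor (snurportin 1 IBB flanked by EYFP and cerulean), 50 nM, with compound 5 min, then 0.125 microM importin beta in PBS, 1 mM DTT, 0.02% Tween-20, 0.1% BSA. CFP/YFP ratio read after 45 min at room temperature; pre-read flags interference.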
Nrf2 ARE act = activates Nrf2 signaling; AREc32 ARE-luciferase reporter (MCF7-derived line), luminescence, 24 h; Potency, µM (titrated, usually from 46.1 µM), inactives show at the highest dose activation, hits mostly activators; 0.31% of 410,000 active; also: % of control where 0% means no effect; nearly all actives have a fitted effect of over 65% in size
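AREc32 cells carrying an ARE-driven firefly luciferase reporter were seeded at 1000 cells/well in OPTI-MEM with 5% FBS, then exposed to compound for 24 hr at 37 deg C. Luminescence was read with Steady-Glo after 30 min at RT.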
FLuc counter 3 = blocks purified firefly luciferase in Nrf2 counterscreen. shares compounds with Nrf2 inh. purified firefly luciferase, luminescence inhibition. Potency, µM (titrated, usually from 57.5 µM), for the others: at the highest dose activity change, negative = inhibition, actives largely listed as inhibitors. 4% of 1,400 active. AID 720522; also: % is scaled to controls: 0 for no effect and ±100 for the full control effect; nearly all actives have a fitted effect of over 65% in size
A549 tox-2 = toxic to A549 ARE-Fluc cells in Nrf2 counterscreen; 2% of 1,400 active; AID 720523; Potency, µM (highest dose often 46.1 µM), for the others: top-dose activity change, negative = cytotoxicity, usual class: inhibitors; shares compounds with Nrf2 inh; A549 ARE-Fluc cells, cytotoxicity counterscreen;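 also: cells exposed to compounds for 18 to 24 hours; % is scaled to controls: 0 for no effect and ±100 for the full control effect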
ARE-Fluc inh = confirmation of Nrf2 inhibitors in A549 ARE reporter cells; shares compounds with Nrf2 inh; A549 ARE-firefly luciferase reporter, luminescence; Potency, µM (top dose mostly 46.1 µM), for inactives: at the highest dose activity change, negative = inhibition, usual class: inhibitors; 74% of 1,400 active; AID 720524; also: % is scaled to controls: 0 for no effect and ±100 for the full control effect; nearly all actives have a fitted effect of over 65% in size
The depositor's hits bear a star; u = inconclusive; x = not tested or not shown. Unless noted, calls follow the shape of the dose curve; as a rule, active = well fitted curve in the direction sought with a large enough effect; inconclusive = small, poorly fitted or top-dose-only effect, or another doubt; inactive = no such curve, though single readings can be large; an effect the other way counts as inactive or inconclusive. Potency is read from the fitted curve at half-maximal effect.

SMILES	Rango release inh	Nrf2 inh	A549 tox-1	Rango complex inh	Nrf2 ARE act	FLuc counter 3	A549 tox-2	ARE-Fluc inh
c1csc(CNc2ncnc3cc(-c4ccc5c(c4)OCO5)ccc23)c1	x	-13%	-3%	x	x	x	x	x
CCOc1ccc(S(=O)(=O)N(C(=O)c2ccncc2)c2ccc3oc(C)c(C(=O)OC)c3c2)cc1	x	0.65µM*	u	x	-1%	1%	-15%	-18%
N#C/C(=C\c1cc(Cl)ccc1O)C(=O)NC1CCCCC1	-10%	x	1%	0%	0%	x	x	x
COc1ccc(OC)c(-c2nc(C(=O)NCC3CCCO3)cc3c2[nH]c2ccccc23)c1 (centres undefined)	-13%	u	-2%	1%	5%	x	x	x
COc1cccc(C2c3c(ncn(-c4ccncc4)c3=N)Oc3ccc4ccccc4c32)c1 (centres undefined)	x	16%	-8%	x	x	x	x	x
CN(Cc1cnc2nc(N)nc(N)c2n1)c1ccc(C(=O)NC(CCC(=O)O)C(=O)O)cc1 (centres undefined)	u	0.29µM*	-9%	u	0%	-17%	-9%	1.5µM*
O=C(Nc1nc(-c2ccccc2)cs1)c1ccc(N2CCOCC2)c([N+](=O)[O-])c1	13%	4.6µM*	u	3%	0%	u	u	7.3µM*
COC(=O)C1=C(O)C(C(=O)OC)C(c2ccc(C)cc2)C(C#N)(C#N)C1c1ccc(C)cc1 (centres undefined)	0%	2.9µM*	x	5%	0%	3%	u	15µM*
Cc1cc(C)n(-c2ccc(C(=O)Nc3ccc(S(=O)(=O)N(C)C)cc3)cc2)n1	3%	u	-23%	-1%	0%	x	x	x
Cc1ncc(CO)c2c1Oc1nc(-c3ccccc3)nc(SCC(=O)Nc3cccc(O)c3)c1C2	2%	1.8µM*	u	-2%	0%	-2%	-14%	5.8µM*
Cc1cc2nc(-c3cccc(Br)c3)c(Cc3ccsc3)n2c(C)c1Br	x	x	x	x	28%	x	x	x
Cc1ccc(NC(=O)/C(C#N)=C/c2cc(C)n(-c3ccc(N4CCOCC4)c([N+](=O)[O-])c3)c2C)c(C)c1	3%	u	-15%	0%	0%	x	x	x
COc1ccccc1Nc1nc(-c2sc(NC(=O)C(C)(C)C)nc2C)cs1	0%	7.3µM*	-4%	-1%	1%	u	-18%	21µM*
C[C@]12C=CC(=O)C=C1CC[C@@H]1[C@@H]2[C@@H](O)C[C@@]2(C)[C@H]1CC[C@]2(O)C(=O)COC(=O)CCC(=O)O	-7%	0.046µM*	-16%	-4%	0%	5%	-5%	0.23µM*
COc1ccccc1Cc1nc2ccccc2nc1SCC(=O)NCc1ccccc1Cl	x	x	4%	x	0%	x	x	x
COc1ccccc1N1CCN(C(=O)C2CCCN(c3ncnc4c3nc3n4CCCCC3)C2)CC1 (centres undefined)	-7%	u	-2%	5%	0%	x	x	x
CCc1ccccc1S(=O)(=O)Cc1ccc(C(=O)NCCc2ccc(C)cc2)o1	x	-22%	2%	x	6%	x	x	x
CN(CCOc1ccc(Cl)cc1)C(=O)c1cccc(S(=O)(=O)N2CCN(c3ccccc3)CC2)c1	-5%	5.8µM*	u	0%	0%	0%	-14%	23µM*
CC(CN1CCCC1)OC(=O)c1ccc(Br)cc1 (centres undefined)	0%	6%	0%	3%	6%	x	x	x
N#Cc1nc(Nc2ccc3ccccc3c2)nc(NC2CCCC2)n1	x	-24%	-9%	x	x	x	x	x
CCCCCCCn1c2c(c(=N)c3ccccc31)CCC2	-6%	2.3µM*	u	-1%	0%	3%	u	1.5µM*
CCOc1ccc(NC(=O)C2CCCN(S(=O)(=O)c3c(C)noc3C)C2)cc1 (centres undefined)	16%	u	0%	1%	0%	x	x	x
C[C@@H]1C=CC(=O)O[C@@H]1c1ccc(Cl)cc1	16%	9.2µM*	-1%	3%	0%	1%	-15%	5.8µM*
Cn1nc(C(=O)NC2CCCN(Cc3ccccc3F)C2)c2ccccc2c1=O (centres undefined)	-11%	-15%	-18%	6%	2%	x	x	x
CC(=O)c1c(C)n(CC(=O)NCc2ccc3c(c2)OCO3)c2ccccc12	5%	5.8µM*	-5%	5%	1%	1%	11%	u
SMILES	Rango release inh	Nrf2 inh	A549 tox-1	Rango complex inh	Nrf2 ARE act	FLuc counter 3	A549 tox-2	ARE-Fluc inh
CCC(=O)c1ccc(OCc2ccc(C(=O)c3ccccc3)cc2)cc1	15%	7.3µM*	u	-1%	0%	-2%	-2%	8.2µM*
Cc1nc2ccc(NC(=O)c3ccc(Cl)c(S(=O)(=O)N(C)c4ccccc4)c3)cc2s1	12%	3.3µM*	-23%	u	-1%	-16%	-15%	u
COc1ccc(-c2sc3ccc(N4CCOCC4)cc3c2C#CC2(O)CCCCC2)cc1	-6%	-26%	-6%	0%	6%	x	x	x
CC(NC(=O)c1ccc2c(c1)N(Cc1ccc(Cl)cc1)C(=O)c1ccccc1S2=O)c1ccccc1 (centres undefined)	x	-5%	-6%	x	0%	x	x	x
CSc1ncc(C(=O)NCc2ccc(Cl)cc2)c(C(F)(F)F)n1	x	u	10%	x	-1%	x	x	x
Cc1ccc(S(=O)(=O)Nc2ccc(Cl)cc2C(=O)c2ccccc2)cc1	10%	5.8µM*	-24%	-2%	3%	2%	10%	-2%
COc1ccc(-c2noc(N3CCC(C(=O)N4CCN(c5cccc(OC)c5)CC4)CC3)n2)cc1	x	x	-9%	x	-3%	x	x	x
O=C1C=CCC(/C=C/c2ccccc2)O1 (centres undefined)	5%	2.6µM*	-16%	0%	6%	-9%	u	1.3µM*
Cc1ccc(NC(=O)COc2ccc(N(C)C(=O)C(C)(C)C)cc2)cc1S(=O)(=O)N1CCCCC1	-16%	3.7µM*	u	1%	0%	-15%	u	5.2µM*
Cn1nnnc1Sc1ncnc2scc(-c3ccc(Cl)cc3)c12	-12%	u	u	0%	-2%	x	x	x
CCOC(=O)c1[nH]c(C)c(CCC(=O)NCc2ccc(OC(C)C)cc2)c1C	x	x	-6%	x	4%	x	x	x
